Measurements published in PubChem BioAssay.
The source made the active and inactive calls.

How the values were obtained:
[1] = system: PRMT1 (protein arginine N-methyltransferase 1); assay: PRMT1 binders on small-molecule microarrays, primary screen, biochemical, small-molecule microarray, 635 nm fluorescence (AID 1088); details: small-molecule microarray binding, higher = more signal;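 note: binding of Prmt1 protein to compounds spotted on small-molecule microarray slides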
[2] = yeast growth modulation, basal conditions, primary screen, YJM789 clinical isolate, OD600, 24 h (AID 1089);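 note: growth of clinical yeast isolate S. cerevisiae YJM 789 seeded 1000 cells per well; test concentration not given here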; details: S. cerevisiae YJM789 growth, higher = more signal, called active from +8 up or from −8 down
[3] = fission yeast growth modulation, primary screen, strain 972, OD600, 24 h, no modulator (AID 1090);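 note: basal condition with compound alone and no growth modifier present; test concentration not given here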; details: S. pombe 972 growth, higher = more signal, called active from +8 up or from −8 down
[4] = S. cerevisiae growth modulation with rapamycin, primary screen, strain BY4716, OD600, 96 h (AID 1091); details: higher = more signal, called active from +8 up or from −8 down; note: test concentration not given here
[5] = biological target: Torsin-1A-interacting protein 2 (Homo sapiens) (UniProt Q8NFQ8); assay: LULL1 binders on small-molecule microarray, primary screen, cell lysate, human LULL1 lysate, 635/667 nm fluorescence (AID 1092); details: hLULL1 lysate binding, 635 nm fluorescence, higher = more signal;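 note: probe is lysate of COS7 cells overexpressing human LULL1; score merges per-feature 667 nm fluorescence with signal-to-noise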
Sequence of Torsin-1A-interacting protein 2 (Homo sapiens) (Q8NFQ8 whole entry, looked up): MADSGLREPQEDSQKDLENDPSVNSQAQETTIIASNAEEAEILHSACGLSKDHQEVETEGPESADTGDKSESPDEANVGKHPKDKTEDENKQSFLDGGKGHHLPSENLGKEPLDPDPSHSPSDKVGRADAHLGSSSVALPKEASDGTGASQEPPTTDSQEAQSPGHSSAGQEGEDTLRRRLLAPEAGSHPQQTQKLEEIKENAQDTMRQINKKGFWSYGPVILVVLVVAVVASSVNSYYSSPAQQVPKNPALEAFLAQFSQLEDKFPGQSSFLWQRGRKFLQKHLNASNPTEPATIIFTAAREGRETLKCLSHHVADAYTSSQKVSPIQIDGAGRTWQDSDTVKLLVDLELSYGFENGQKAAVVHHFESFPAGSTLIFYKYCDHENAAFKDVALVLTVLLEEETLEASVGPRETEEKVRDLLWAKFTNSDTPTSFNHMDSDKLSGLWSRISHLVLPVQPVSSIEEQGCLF

[6] = E. coli growth modulation, two-sided OD650, primary screen, E. coli filamentation project, strain DRC41, 24 h (AID 1093); details: OD650, 24 h, higher = more signal, called active from +8 up or from −8 down;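 note: MC1000 strain lacking acrAB efflux and sulA so SOS filamentation is blocked; test concentration not given here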
[7] = small-molecule microarray binders of probe aLefty2, primary screen, biochemical, biotinylated probe, 635/667 nm fluorescence (AID 1094); details: higher = more signal;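 note: score merges spot fluorescence near 667 nm with spot signal-to-noise ratio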
[8] = system: Noggin (protein binding on small-molecule microarray); assay: Noggin binders on small-molecule microarray, primary screen, biochemical, 635/667 nm fluorescence (AID 1095); details: 635 nm fluorescence, higher = more signal;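 note: score merges 667 nm feature fluorescence with signal to noise over triplicate slides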
[9] = biological target: Neurogenic locus notch homolog protein 3 (Homo sapiens) (UniProt Q9UM47); assay: NOTCH3 binders on small-molecule microarray, primary screen, biochemical, 635/667 nm fluorescence (AID 1096); details: NOTCH3 binding, 635 nm fluorescence, higher = more signal
Sequence of Neurogenic locus notch homolog protein 3 (Homo sapiens) (Q9UM47 whole entry, looked up): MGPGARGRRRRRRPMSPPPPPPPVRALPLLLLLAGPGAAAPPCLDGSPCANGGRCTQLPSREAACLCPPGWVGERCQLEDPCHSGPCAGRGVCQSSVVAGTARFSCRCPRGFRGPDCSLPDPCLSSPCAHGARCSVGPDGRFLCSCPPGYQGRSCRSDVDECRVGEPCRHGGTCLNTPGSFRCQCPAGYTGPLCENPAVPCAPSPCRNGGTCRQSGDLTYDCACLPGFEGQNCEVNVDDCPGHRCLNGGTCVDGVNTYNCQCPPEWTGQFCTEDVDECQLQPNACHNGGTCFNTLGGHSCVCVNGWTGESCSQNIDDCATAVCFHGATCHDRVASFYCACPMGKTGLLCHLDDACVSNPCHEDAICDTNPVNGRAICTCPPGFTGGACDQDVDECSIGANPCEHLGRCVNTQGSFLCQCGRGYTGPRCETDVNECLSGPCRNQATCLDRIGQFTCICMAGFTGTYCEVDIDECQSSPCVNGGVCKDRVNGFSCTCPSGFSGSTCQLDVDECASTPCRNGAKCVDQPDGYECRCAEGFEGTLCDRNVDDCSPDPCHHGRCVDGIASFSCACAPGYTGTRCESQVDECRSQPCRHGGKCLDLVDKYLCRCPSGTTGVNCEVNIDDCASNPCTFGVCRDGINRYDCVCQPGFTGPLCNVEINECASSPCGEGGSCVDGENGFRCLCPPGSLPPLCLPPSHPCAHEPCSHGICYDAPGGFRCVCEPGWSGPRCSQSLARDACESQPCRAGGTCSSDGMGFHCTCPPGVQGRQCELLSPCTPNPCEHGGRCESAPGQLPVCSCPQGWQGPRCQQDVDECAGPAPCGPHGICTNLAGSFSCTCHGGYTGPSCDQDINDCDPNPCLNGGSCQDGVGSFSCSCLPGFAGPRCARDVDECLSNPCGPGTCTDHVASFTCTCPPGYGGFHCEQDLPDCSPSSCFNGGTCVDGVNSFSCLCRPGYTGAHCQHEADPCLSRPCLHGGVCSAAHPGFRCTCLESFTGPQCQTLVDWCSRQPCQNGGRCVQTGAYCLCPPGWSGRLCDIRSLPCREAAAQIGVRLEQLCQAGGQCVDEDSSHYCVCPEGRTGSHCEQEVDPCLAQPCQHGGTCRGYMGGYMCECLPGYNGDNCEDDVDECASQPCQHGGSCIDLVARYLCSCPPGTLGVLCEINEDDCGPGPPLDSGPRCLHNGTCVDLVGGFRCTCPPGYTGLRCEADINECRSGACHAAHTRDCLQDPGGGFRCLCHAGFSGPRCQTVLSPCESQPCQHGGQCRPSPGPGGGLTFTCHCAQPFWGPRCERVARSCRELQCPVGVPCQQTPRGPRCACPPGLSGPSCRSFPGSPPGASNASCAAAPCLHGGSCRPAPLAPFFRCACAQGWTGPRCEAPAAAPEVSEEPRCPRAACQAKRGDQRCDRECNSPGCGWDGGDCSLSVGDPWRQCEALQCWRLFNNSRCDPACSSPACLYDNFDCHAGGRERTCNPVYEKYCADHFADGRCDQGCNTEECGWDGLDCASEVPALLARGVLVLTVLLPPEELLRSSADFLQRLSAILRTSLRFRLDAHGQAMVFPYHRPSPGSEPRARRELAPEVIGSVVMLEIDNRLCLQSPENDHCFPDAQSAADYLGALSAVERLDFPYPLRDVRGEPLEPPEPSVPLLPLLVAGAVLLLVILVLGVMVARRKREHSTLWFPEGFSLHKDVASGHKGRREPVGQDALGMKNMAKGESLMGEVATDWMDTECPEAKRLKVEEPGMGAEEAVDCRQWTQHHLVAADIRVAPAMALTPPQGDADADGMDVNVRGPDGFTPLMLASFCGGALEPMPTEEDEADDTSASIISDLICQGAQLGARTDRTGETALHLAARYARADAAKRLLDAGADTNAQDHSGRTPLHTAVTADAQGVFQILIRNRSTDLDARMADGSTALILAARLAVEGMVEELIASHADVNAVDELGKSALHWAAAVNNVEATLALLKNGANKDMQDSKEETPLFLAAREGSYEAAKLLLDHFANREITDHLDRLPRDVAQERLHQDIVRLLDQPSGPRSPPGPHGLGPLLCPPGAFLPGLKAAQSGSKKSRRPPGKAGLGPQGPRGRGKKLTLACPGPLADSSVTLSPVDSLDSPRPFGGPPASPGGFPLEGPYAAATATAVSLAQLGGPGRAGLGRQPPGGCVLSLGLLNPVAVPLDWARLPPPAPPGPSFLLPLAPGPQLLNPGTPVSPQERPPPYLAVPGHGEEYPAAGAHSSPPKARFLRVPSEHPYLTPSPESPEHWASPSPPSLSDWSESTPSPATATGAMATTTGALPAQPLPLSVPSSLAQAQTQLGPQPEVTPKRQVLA

[10] = small-molecule microarray binders of probe aEGFR, primary screen, biochemical, biotinylated probe, 635/667 nm fluorescence (AID 1097); details: higher = more signal;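 note: probe is a biotinylated anti-EGFR antibody binding compounds printed on slides; score combines fluorescence near 667 nm and signal to noise of each spot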
[11] = system: Plasmodium falciparum Sir2 (PF13_0152, Sir2A); assay: pfSir2 binders on small-molecule microarrays, primary screen, biochemical, small-molecule microarray, 635 nm fluorescence (AID 1098); details: small-molecule microarray binding, fluorescence 635 nm; higher = more signal;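 note: score merges spot fluorescence intensity with its signal-to-noise ratio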
[12] = small-molecule microarray binders of probe aDKK1, primary screen, biochemical, biotinylated probe, 635/667 nm fluorescence (AID 1099); details: higher = more signal;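 note: score merges 667nm spot fluorescence with signal to noise across triplicate slides; reference of the scale not given here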
[13] = small-molecule microarray binders of probe aCHRDL2, primary screen, biochemical, biotinylated probe, 635/667 nm fluorescence (AID 1100); details: higher = more signal
[14] = splicing luciferase reporter signal modulators, primary screen, spliceosome inhibition project, cell-based, HEK293, splice +/- reporter (AID 1101); details: luminescence, 24 h, higher = more signal, called active from +8 up or from −8 down;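 note: HEK293 cells carrying a splicing-competent luciferase reporter gene; test concentration not given here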
[15] = biological target: Fibroblast growth factor 10 (Homo sapiens) (UniProt O15520); assay: FGF10 binders on small-molecule microarrays, primary screen, biochemical, small-molecule microarray, 635 nm fluorescence (AID 1102); details: FGF10 binding, fluorescence 635 nm, higher = more signal
Sequence of Fibroblast growth factor 10 (Homo sapiens) (O15520 whole entry, looked up): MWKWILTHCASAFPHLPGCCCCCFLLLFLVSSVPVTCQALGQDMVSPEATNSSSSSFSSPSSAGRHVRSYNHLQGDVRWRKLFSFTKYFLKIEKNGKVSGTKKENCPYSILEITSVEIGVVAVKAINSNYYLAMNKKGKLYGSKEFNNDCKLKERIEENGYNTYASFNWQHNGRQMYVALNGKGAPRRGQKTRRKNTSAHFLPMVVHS

[16] = system: glycogen synthase kinase-3 (GSK3A per assay name; protocol says GSK3B); assay: GSK3 binders on small-molecule microarrays, primary screen, biochemical, small-molecule microarray, 635 nm fluorescence, GSK3A (AID 1103); details: small-molecule microarray binding, fluorescence 635 nm; higher = more signal; note: the record names both GSK3A and GSK3B
[17] = biological target: Epidermal growth factor receptor (Homo sapiens) (UniProt P00533); assay: EGFR binders on small-molecule microarrays, primary screen, biochemical, small-molecule microarray, 635 nm fluorescence (AID 1104); details: EGFR binding, higher = more signal;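 note: score merges 667 nm emission intensity with spot signal to noise over triplicate slides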
Sequence of Epidermal growth factor receptor (Homo sapiens) (P00533 whole entry, looked up): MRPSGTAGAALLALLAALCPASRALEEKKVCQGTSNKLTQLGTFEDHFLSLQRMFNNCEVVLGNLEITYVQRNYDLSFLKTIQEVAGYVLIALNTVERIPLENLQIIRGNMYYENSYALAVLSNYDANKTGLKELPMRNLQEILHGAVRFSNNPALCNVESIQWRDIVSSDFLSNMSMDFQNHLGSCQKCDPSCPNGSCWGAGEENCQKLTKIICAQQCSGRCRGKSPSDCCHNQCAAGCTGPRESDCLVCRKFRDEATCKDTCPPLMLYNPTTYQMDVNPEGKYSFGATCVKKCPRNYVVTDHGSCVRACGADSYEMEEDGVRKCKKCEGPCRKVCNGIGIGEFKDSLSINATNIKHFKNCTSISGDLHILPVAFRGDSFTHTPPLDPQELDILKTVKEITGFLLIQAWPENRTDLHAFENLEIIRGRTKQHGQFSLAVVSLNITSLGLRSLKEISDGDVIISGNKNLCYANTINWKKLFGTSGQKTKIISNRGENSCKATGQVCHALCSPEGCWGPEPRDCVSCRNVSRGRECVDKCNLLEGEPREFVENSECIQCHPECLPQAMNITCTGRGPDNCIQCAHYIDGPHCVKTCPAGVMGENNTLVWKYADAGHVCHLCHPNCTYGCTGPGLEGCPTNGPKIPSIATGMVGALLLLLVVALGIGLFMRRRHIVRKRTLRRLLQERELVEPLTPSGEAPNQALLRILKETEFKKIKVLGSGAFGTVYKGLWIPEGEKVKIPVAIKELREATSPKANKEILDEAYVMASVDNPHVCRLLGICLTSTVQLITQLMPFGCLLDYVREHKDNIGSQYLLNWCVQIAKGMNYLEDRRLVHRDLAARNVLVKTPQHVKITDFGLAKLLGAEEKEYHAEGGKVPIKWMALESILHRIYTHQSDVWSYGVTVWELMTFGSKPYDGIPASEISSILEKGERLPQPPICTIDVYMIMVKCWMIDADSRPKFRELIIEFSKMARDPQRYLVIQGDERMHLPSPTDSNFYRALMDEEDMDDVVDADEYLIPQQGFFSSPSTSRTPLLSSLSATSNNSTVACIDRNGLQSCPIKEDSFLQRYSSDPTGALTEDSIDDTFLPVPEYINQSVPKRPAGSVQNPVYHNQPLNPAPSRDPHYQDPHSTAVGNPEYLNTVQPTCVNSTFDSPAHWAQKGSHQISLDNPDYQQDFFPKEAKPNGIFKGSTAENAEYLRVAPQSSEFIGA

[18] = biological target: Follistatin-related protein 3 (Homo sapiens) (UniProt O95633); assay: FSTL3 binders on small-molecule microarrays, primary screen, biochemical, small-molecule microarray, 635 nm fluorescence (AID 1105); details: FSTL3 binding, higher = more signal;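 note: score merges emission near 667 nm and signal to noise per printed spot across three slides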
Sequence of Follistatin-related protein 3 (Homo sapiens) (O95633 whole entry, looked up): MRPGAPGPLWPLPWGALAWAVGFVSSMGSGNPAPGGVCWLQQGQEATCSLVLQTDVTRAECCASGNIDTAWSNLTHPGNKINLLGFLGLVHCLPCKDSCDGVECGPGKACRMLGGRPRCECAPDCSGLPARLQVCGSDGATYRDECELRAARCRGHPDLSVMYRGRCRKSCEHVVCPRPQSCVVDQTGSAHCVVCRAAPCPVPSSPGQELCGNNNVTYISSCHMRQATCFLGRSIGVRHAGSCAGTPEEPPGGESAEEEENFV

[19] = biological target: Dickkopf-related protein 1 (Homo sapiens) (UniProt O94907); assay: DKK1 binders on small-molecule microarrays, primary screen, biochemical, small-molecule microarray, 635 nm fluorescence scan (AID 1106); details: DKK1 binding, higher = more signal;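 note: score merges emission near 667 nm with signal to noise over three replicate slides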
Sequence of Dickkopf-related protein 1 (Homo sapiens) (O94907 whole entry, looked up): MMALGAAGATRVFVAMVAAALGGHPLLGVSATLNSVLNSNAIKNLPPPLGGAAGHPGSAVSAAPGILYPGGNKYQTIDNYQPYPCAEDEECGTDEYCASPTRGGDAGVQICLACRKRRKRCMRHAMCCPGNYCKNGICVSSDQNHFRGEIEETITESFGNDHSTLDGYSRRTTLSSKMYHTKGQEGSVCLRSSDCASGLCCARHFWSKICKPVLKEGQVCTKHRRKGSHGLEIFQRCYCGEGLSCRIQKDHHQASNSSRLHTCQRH

[20] = system: Inhibin beta A chain (activin A); assay: INHBA (activin A) binders on microarrays, primary screen, biochemical, small-molecule microarray, 635 nm fluorescence scan (AID 1107); details: small-molecule microarray binding, higher = more signal;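 note: mouse activin A protein probed at 4.33 µg/mL on printed slides; score merges bound-protein fluorescence near 667 nm with spot signal-to-noise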

Question: Which composite z-score [1] does the source give for `CC(C)N1C(=O)[C@@]2(c3ccc([N+](=O)[O-])cc3)CC(=O)N(CC34CC5CC(CC(C5)C3)C4)[C@@H]2c2ccc(CO)cc21` here?
Answer: The composite z-score was 0.788.

Question: What about the z-score [2] of the same compound?
Answer: The z-score was 0.759 (inactive).

Question: And the z-score [3]?
Answer: Its z-score is 0.652 (inactive).

Question: What about the z-score [4] of the same compound?
Answer: Its z-score is -0.975 (inactive).

Question: And the composite z-score [5]?
Answer: The composite z-score was -0.0313.

Question: And the z-score [6]?
Answer: Its z-score is -0.0342 (inactive).

Question: And the composite z-score [7]?
Answer: Its composite z-score is -0.253.

Question: And the composite z-score [8]?
Answer: Its composite z-score is -0.337.

Question: What about the composite z-score [9] of the same compound?
Answer: The composite z-score was 0.272.

Question: And the composite z-score [10]?
Answer: Its composite z-score is -0.162.

Question: What about the composite z-score [11] of the same compound?
Answer: Its composite z-score is -0.732.

Question: And the composite z-score [12]?
Answer: The composite z-score was -0.0981.

Question: And the composite z-score [13]?
Answer: The composite z-score was 0.226.

Question: What about the z-score [14] of the same compound?
Answer: The z-score was 0.477 (inactive).

Question: What about the composite z-score [15] of the same compound?
Answer: Its composite z-score is -0.51.

Question: What about the composite z-score [16] of the same compound?
Answer: Its composite z-score is -0.829.

Question: And the composite z-score [17]?
Answer: The composite z-score was -1.81.

Question: And the composite z-score [18]?
Answer: Its composite z-score is -0.603.

Question: And the composite z-score [19]?
Answer: Its composite z-score is -0.734.

Question: What about the composite z-score [20] of the same compound?
Answer: Its composite z-score is 0.0207.

Question: Which results are given for `O=C1OCCC=C[C@H]2OC34C=CCN(Cc5ccccc5)C(=O)[C@H]3N(CCCCCCO)C(=O)[C@@H]4C12` (stereo not given in full)?
Answer: composite z-score [1]: 0.831; z-score [2]: 0.104 (inactive); z-score [3]: -0.0853 (inactive); z-score [4]: -0.0696 (inactive); composite z-score [5]: 3.21; z-score [6]: 0.801 (inactive); composite z-score [7]: -0.42; composite z-score [8]: -0.485; composite z-score [9]: 0.127; composite z-score [10]: -0.309; composite z-score [11]: 1.61; composite z-score [12]: -0.189; composite z-score [13]: 0.33; z-score [14]: -0.205 (inactive); composite z-score [15]: -1.26; composite z-score [16]: -0.578; composite z-score [17]: -0.83; composite z-score [18]: -0.435; composite z-score [19]: -1.38; composite z-score [20]: -0.597

Question: What does the source list for `[N-]=[N+]=Nc1ccccc1[C@@H]1OC(c2ccc(OCCCO)cc2)=N[C@]1(CCS(=O)(=O)c1ccccc1)C(=O)N1CCOCC1`?
Answer: composite z-score [1]: 1.55; z-score [2]: 1.32 (inactive); z-score [3]: 1.91 (inactive); z-score [4]: 1.72 (inactive); composite z-score [5]: 3.59; z-score [6]: 0.376 (inactive); composite z-score [7]: 0.515; composite z-score [8]: 0.417; composite z-score [9]: 1.06; composite z-score [10]: 0.65; composite z-score [11]: 1.43; composite z-score [12]: 1.04; composite z-score [13]: 0.994; z-score [14]: -0.4 (inactive); composite z-score [15]: 1.37; composite z-score [16]: 1.09; composite z-score [17]: 0.569; composite z-score [18]: 1.36; composite z-score [19]: 0.14; composite z-score [20]: 1.58

Question: What does the source list for `CC(C)C(=C=CC[C@H](O)c1cccc(OCCO)c1)C[C@H](O)COCc1ccccc1`?
Answer: composite z-score [1]: 0.975; z-score [2]: -0.0398 (inactive); z-score [3]: 0.299 (inactive); z-score [4]: -0.623 (inactive); composite z-score [5]: 1.92; z-score [6]: 0.299 (inactive); composite z-score [7]: -0.0616; composite z-score [8]: 0.551; composite z-score [9]: -0.243; composite z-score [10]: -0.081; composite z-score [11]: 0.845; composite z-score [12]: -0.27; composite z-score [13]: -0.154; z-score [14]: 0.102 (inactive); composite z-score [15]: 0.876; composite z-score [16]: -0.376; composite z-score [17]: -0.379; composite z-score [18]: -0.0234; composite z-score [19]: 0.116; composite z-score [20]: 0.405

Question: With `COCCOC(=O)N1C(=O)[C@@]2(c3cc(C#CCCO)ccc31)[C@H](c1ccc(O)cc1)N1[C@H](c3ccccc3)[C@H](c3ccccc3)OC(=O)[C@H]1[C@@H]2C(N)=O` as the compound, how does the composite z-score [1] read?
Answer: Its composite z-score is 1.14.

Question: What about the z-score [2] of the same compound?
Answer: The z-score was 0.253 (inactive).

Question: What about the z-score [3] of the same compound?
Answer: The z-score was 0.479 (inactive).

Question: What about the z-score [4] of the same compound?
Answer: The z-score was 0.418 (inactive).

Question: What about the composite z-score [5] of the same compound?
Answer: The composite z-score was 1.51.

Question: And the z-score [6]?
Answer: Its z-score is -0.834 (inactive).

Question: What about the composite z-score [7] of the same compound?
Answer: Its composite z-score is 0.0002.

Question: And the composite z-score [8]?
Answer: The composite z-score was -0.243.

Question: And the composite z-score [9]?
Answer: Its composite z-score is 0.213.

Question: What about the composite z-score [10] of the same compound?
Answer: The composite z-score was -0.178.

Question: What about the composite z-score [11] of the same compound?
Answer: Its composite z-score is 1.33.

Question: What about the composite z-score [12] of the same compound?
Answer: The composite z-score was 0.407.

Question: And the composite z-score [13]?
Answer: Its composite z-score is 0.654.

Question: And the z-score [14]?
Answer: The z-score was -0.626 (inactive).

Question: And the composite z-score [15]?
Answer: The composite z-score was 0.173.

Question: What about the composite z-score [16] of the same compound?
Answer: The composite z-score was 0.169.

Question: What about the composite z-score [17] of the same compound?
Answer: The composite z-score was -0.709.

Question: What about the composite z-score [18] of the same compound?
Answer: Its composite z-score is -0.0665.

Question: And the composite z-score [19]?
Answer: The composite z-score was -0.282.

Question: What about the composite z-score [20] of the same compound?
Answer: The composite z-score was 0.907.
